{
  "source": "PubChem BioAssay AID720582",
  "about": "(The Scripps Research Institute Molecular Screening Center, 2013)",
  "note": "About 2,300 (0.62%) of roughly 370,000 compounds were called active. For the sample, actives were picked, then their nearest neighbours and some compounds at random. Unmarked numbers belong to inactive results.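 Rule for the calls: active = inhibition above a per-campaign cutoff equal to the mean of compounds falling between control-based bounds plus 3 SD (cut at about 20% in these data); inactive = the rest.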",
  "data": [
    {"molecular_target": "Disintegrin and metalloproteinase domain-containing protein 10 (Homo sapiens) (UniProt O14672)", "sequence (O14672 214-748 limits assumed)": "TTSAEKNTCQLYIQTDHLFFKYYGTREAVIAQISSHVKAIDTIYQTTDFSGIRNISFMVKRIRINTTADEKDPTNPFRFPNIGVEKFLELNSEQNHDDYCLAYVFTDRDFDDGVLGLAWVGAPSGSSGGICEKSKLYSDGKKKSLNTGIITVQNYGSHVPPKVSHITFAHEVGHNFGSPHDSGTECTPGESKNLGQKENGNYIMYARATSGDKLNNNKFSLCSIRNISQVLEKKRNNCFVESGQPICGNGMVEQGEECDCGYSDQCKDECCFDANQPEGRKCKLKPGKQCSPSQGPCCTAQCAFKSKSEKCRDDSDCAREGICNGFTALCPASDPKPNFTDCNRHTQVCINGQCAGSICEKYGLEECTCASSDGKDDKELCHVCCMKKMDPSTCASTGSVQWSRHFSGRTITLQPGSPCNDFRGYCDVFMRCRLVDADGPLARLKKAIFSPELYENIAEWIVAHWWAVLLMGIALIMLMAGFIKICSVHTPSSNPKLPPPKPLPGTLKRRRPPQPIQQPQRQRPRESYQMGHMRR", "test": "blockers of ADAM10 peptide cleavage – biochemical, QFRET, HTS, primary screen (AID 720582);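 note: 0% = DMSO wells while the 100% control is not disclosed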", "conditions": "recombinant ADAM10, EDANS/DABCYL FRET peptide cleavage, 3 h; at 7 µM; stronger effect = higher value", "values": [
      {"compound": "Cc1cc(C)cc(NC(=O)CSc2ccccc2)c1", "inhibition": "7.73%"},
      {"compound": "C[C@H](C(=O)N(C)c1ccccc1)[C@@H](O)c1ccc(Cl)cc1", "inhibition": "2.56%"},
      {"compound": "O=C(NC1CCC1)c1ccc(C#CC2CC2)cn1", "inhibition": "-7.03%"},
      {"compound": "COc1cccc(C2CC(c3ccccc3)=NN2S(=O)(=O)c2ccccc2)c1OC", "note": "(configuration not stated)", "inhibition": "29.9% (active)"},
      {"compound": "O=C(COC(=O)CCc1nc2ccccc2c(=O)[nH]1)Nc1ccc(N2CCOCC2)cc1", "inhibition": "0.32%"},
      {"compound": "O=C(NCCCc1ccccc1)[C@H](Cc1ccccc1)NC1(C(=O)NCCc2c[nH]c3ccccc23)CCC1", "inhibition": "10.8%"},
      {"compound": "Cc1[nH]c2ccccc2c1C(=O)COC(=O)c1c(-c2ccccc2)noc1C", "inhibition": "24.7% (active)"},
      {"compound": "Cc1ccc(OCC(=O)Nc2ccc(C(=O)O)cc2NC(=O)COc2ccc(C)c(C)c2)cc1C", "inhibition": "-2.89%"},
      {"compound": "COc1ccc(Cl)cc1NC(=O)CN(C)C(=O)c1ccc2n[nH]nc2c1", "inhibition": "-4.74%"},
      {"compound": "N/C(Cc1ccc([N+](=O)[O-])cc1)=N\\OC(=O)C1CCCCC1", "inhibition": "-1.46%"},
      {"compound": "N[C@@H](Cc1ccccc1)C(=O)N1CCC[C@@H]1C(=O)N1CCC2CCN(S(=O)(=O)c3ccccc3)CC21", "note": "(some centres not stated)", "inhibition": "-2.11%"},
      {"compound": "C[C@@H]1COc2cccc(N3CCCC3)c2S(=O)(=O)N1C", "inhibition": "-13.8%"},
      {"compound": "COCc1ccc(C(=O)N2CCc3c([nH]c4ccccc34)C2c2ccccn2)s1", "note": "(configuration not stated)", "inhibition": "9.76%"},
      {"compound": "C[C@@H]1CN([C@@H](C)CO)C(=O)c2cccc(NC(=O)Nc3cccc4ccccc34)c2O[C@H]1CN(C)S(=O)(=O)c1ccccc1F", "inhibition": "-24.8%"},
      {"compound": "COC(=O)c1ccccc1Sc1c(/C=N/OCc2ccc(Cl)cc2)c(C(F)(F)F)nn1C", "inhibition": "-2.32%"},
      {"compound": "CC(N=Cc1nc(-c2ccccc2)oc1O)c1ccccc1", "note": "(configuration not stated)", "inhibition": "21% (active)"},
      {"compound": "CN1C(=O)C(CC(=O)Nc2ccccc2)S/C1=N/c1nccs1", "note": "(configuration not stated)", "inhibition": "8.04%"},
      {"compound": "COc1cc(/C=N/n2c(C)n[nH]c2=S)ccc1OCc1ccccc1", "inhibition": "20.3% (active)"},
      {"compound": "CC(C)(C)CN1C(=O)C(=O)NC[C@H]1Cc1cccc2ccccc12", "inhibition": "-16.5%"},
      {"compound": "COc1cc(/C=C/c2ccc(/C=C/c3cc(OC)c(OC)c(OC)c3)cc2)cc(OC)c1OC", "inhibition": "-373%"},
      {"compound": "COc1cc(/C=C2/SC(=S)N(Cc3ccccc3)C2=O)cc(OC)c1O", "inhibition": "20.6% (active)"},
      {"compound": "O=S(=O)(c1ccccc1)N(Cc1cccc(F)c1)c1ccccc1", "inhibition": "22.7% (active)"},
      {"compound": "O=C(NCC1CC1)c1onc(CSc2ccccc2)c1C(=O)NCC1CC1", "inhibition": "4.44%"},
      {"compound": "Cc1ccc(C)c(NC(=O)NNC(=O)c2ccc3ccccc3c2O)c1", "inhibition": "-78.3%"},
      {"compound": "O=C(NCCc1ccc(Cl)cc1Cl)c1cc([N+](=O)[O-])c[nH]c1=O", "inhibition": "20.1% (active)"},
      {"compound": "COc1ccc(C2CC(c3ccccc3)=NN2C(=O)c2ccc(Cl)c([N+](=O)[O-])c2)cc1", "note": "(configuration not stated)", "inhibition": "-1.55%"},
      {"compound": "C[C@H]1CCC/C=C/C(=O)c2c(O)cc(O)cc2CC(=O)O1", "inhibition": "-6.63%"},
      {"compound": "Cc1ccc(S(=O)(=O)N2C[C@]3(O)C[C@@H]4C(=O)N(c5ccccc5)C(=O)[C@@H]4C[C@]3(OC(=O)NC3CC3)C2)cc1", "inhibition": "-2.91%"},
      {"compound": "O=C(O)COc1ccc(/C=N/O)cc1Br", "inhibition": "3.83%"},
      {"compound": "O=C(CSc1nnc(-c2ccccc2)n1Cc1ccco1)Nc1ccccc1-c1ccccc1", "inhibition": "15%"},
      {"compound": "COC(=O)CN1C(C)=Nc2ccc(Br)cc2C1c1ccccc1", "note": "(configuration not stated)", "inhibition": "-0.34%"},
      {"compound": "O=C(C1CCN(S(=O)(=O)c2ccccc2)CC1)N1CCN(C2CCCCC2)CC1", "inhibition": "-10.1%"},
      {"compound": "CC1(Cc2cccc(C#N)c2)C(=O)Nc2ccc(-c3cccc(C(F)(F)F)c3)cc21", "note": "(configuration not stated)", "inhibition": "33.6% (active)"},
      {"compound": "C=CCC[C@H](Cc1ccc(F)cc1)C(=O)OC[C@H](C)NC(=O)[C@H](CC=C)CC(=O)N(CCO)Cc1ccccc1", "inhibition": "7.82%"},
      {"compound": "COc1ccc(Cl)cc1NC(=O)COC(=O)c1ccc(Br)o1", "inhibition": "-6.92%"},
      {"compound": "CC(C)CNc1cccc2c1S(=O)(=O)N(Cc1cn(Cc3ccc(Cl)cc3)nn1)Cc1ccccc1O2", "inhibition": "-29.6%"},
      {"compound": "COC(=O)C1CN(CCc2ccccc2)CCS(=O)(=O)N1Cc1ccc(F)cc1", "note": "(configuration not stated)", "inhibition": "-11.1%"},
      {"compound": "O=C(COC(=O)CCCSc1nc2ccccc2[nH]1)Nc1ccc(Oc2ccccc2)cc1", "inhibition": "23.7% (active)"},
      {"compound": "COC(=O)c1cc(S(=O)(=O)N2CCN(C(=O)C3CCCO3)CC2)cn1C", "note": "(configuration not stated)", "inhibition": "-4.05%"},
      {"compound": "C#CCN(C[C@@H]1[C@@H](OC(=O)NC2CC2)[C@@H](OC(=O)NC2CC2)Cn2c(=O)ccc(=O)n21)S(=O)(=O)c1ccc(C)cc1", "inhibition": "-5.52%"},
      {"compound": "COC(=O)[C@]12C[C@H](CC(=O)NCCc3ccccc3OC)C(=O)N(Cc3ccco3)C1=C[C@H](C(C)C)O[C@@H]2C1CC1", "inhibition": "-2.42%"},
      {"compound": "CCOc1ccc(NC(=O)COc2ccc(S(=O)(=O)N3CCCC3)cc2)cc1", "inhibition": "4.99%"},
      {"compound": "COC(=O)[C@@]12C[C@@H](CC(=O)NCCCCc3ccccc3)C(=O)N(CCc3ccc(OC)c(OC)c3)C1=CCC(C)(C)C2", "inhibition": "20.4% (active)"},
      {"compound": "CN(CCc1ccccc1)C(=O)Cn1nc(-c2ccccc2)ccc1=O", "inhibition": "-9.95%"},
      {"compound": "S=c1[nH]nc(CSCc2ccc(Cl)cc2Cl)n1-c1ccccc1", "inhibition": "15.5%"},
      {"compound": "Cc1ccc(S(=O)(=O)N2CCC(N3CCCCCC3)CC2)cc1", "inhibition": "3.62%"},
      {"compound": "O=C(CSc1nc2c(c(=O)[nH]1)CCCC2)N1CCCCC1", "inhibition": "3.78%"},
      {"compound": "COC(=O)[C@]12C[C@H](CC(=O)NCc3cccs3)C(=O)N(CCc3ccc(OC)c(OC)c3)C1=C[C@H](C(C)C)O[C@@H]2C1CC1", "inhibition": "-6.09%"},
      {"compound": "Cc1ccc(C)c(NC(=O)CCS(=O)(=O)c2ccccc2)c1", "inhibition": "-11.5%"},
      {"compound": "O=C(NCc1cccs1)C1CCN(S(=O)(=O)c2ccccc2[N+](=O)[O-])CC1", "inhibition": "7.43%"},
      {"compound": "Cc1cc(O)ccc1-c1cc(C(=O)NCc2cc(C(F)(F)F)cc(C(F)(F)F)c2)[nH]n1", "inhibition": "20.5% (active)"},
      {"compound": "Cc1ccc(C2CCN(C(=S)Nc3cccc(Cl)c3)C2)cc1", "note": "(configuration not stated)", "inhibition": "8.61%"},
      {"compound": "COc1ccc(-n2c(COc3ccccc3)nnc2SCC(=O)Nc2ccc3c(c2)OCO3)cc1", "inhibition": "2.97%"},
      {"compound": "CC(C)CNC(=O)OCc1cn(Cc2ccc(F)cc2)nn1", "inhibition": "2.74%"},
      {"compound": "CNC(=O)c1[nH]cnc1C(=O)N[C@@H](CC(C)C)C(=O)OCc1ccccc1", "inhibition": "-0.66%"},
      {"compound": "CCOC(=O)[C@]12CCCC3=C1N(CCC3)C(=O)[C@@H](CC(=O)N1CCSCC1)C2", "inhibition": "4.75%"},
      {"compound": "CNC(=O)C[C@H]1C(=O)N(c2ccc(OC)cc2)C[C@@H]1Cc1ccccc1", "inhibition": "-1.73%"},
      {"compound": "O=C(c1cccs1)n1nc(NCc2ccccc2)nc1NCc1ccccc1", "inhibition": "-4.16%"},
      {"compound": "Cn1nc(C(F)(F)F)c(C(=O)Nc2cccc(C(F)(F)F)c2)c1SCc1ccc(Cl)cc1", "inhibition": "43.5% (active)"},
      {"compound": "O=C1CCC2(CCC(c3ccc(Cl)cc3)CC2)N1CCO", "note": "(configuration not stated)", "inhibition": "-9.03%"},
      {"compound": "COc1cccc(CC2(CO)CCCN(Cc3nc(-c4cccs4)oc3C)C2)c1", "note": "(configuration not stated)", "inhibition": "0.04%"},
      {"compound": "C=CCC[C@@H](Cc1ccc(F)cc1)C(=O)O[C@H](CNC(=O)[C@H](CC=C)CC(=O)N(CCO)Cc1ccccc1)c1ccccc1", "inhibition": "31.3% (active)"},
      {"compound": "CC(=O)N1CCc2cc(S(=O)(=O)NCCC(=O)N3CCCC3)ccc21", "inhibition": "-14%"},
      {"compound": "COc1ccc(OCCn2ccnc2C)cc1", "inhibition": "3.1%"},
      {"compound": "Cc1cc(NS(=O)(=O)c2ccc(NC(=O)CSc3nnc(-c4ccc(C(C)(C)C)cc4)n3Cc3ccco3)cc2)nc(C)n1", "inhibition": "5.55%"},
      {"compound": "CCn1c(=O)n2n(c1=O)[C@@]1(C=C3CCCC[C@H]32)N=C(NC(=O)c2ccccc2)N(Cc2ccccc2)[C@H]1Cc1ccccc1", "inhibition": "9.57%"},
      {"compound": "CCOC(=O)[C@@H]1[C@H]2COc3ccc(Br)cc3[C@H]2N2C(=O)N(c3ccc(C)cc3)C(=O)[C@@]12C", "inhibition": "1.71%"},
      {"compound": "Cc1ccc(S(=O)(=O)N(C)CC(=O)NCCc2c[nH]c3ccccc23)cc1", "inhibition": "-6.6%"},
      {"compound": "COc1ccc([C@@H]2[C@@H]3C(=O)N(C(C)(C)C)C(=O)[C@@H]3[C@]3(Cc4ccccc4)C(=O)N(c4cccc(Br)c4)C(=O)N23)cc1", "inhibition": "33.4% (active)"},
      {"compound": "COc1ccc(C(=O)OCCN2CCN(C3CN(Cc4cn(Cc5ccccc5F)nn4)S(=O)(=O)C3)CC2)cc1OC", "note": "(configuration not stated)", "inhibition": "-2.27%"},
      {"compound": "Cn1c(Cc2cccs2)nnc1SCC(=O)Nc1ccccc1", "inhibition": "-5.09%"},
      {"compound": "CCOc1ccc(Oc2c(Cl)cnn(-c3ccc(C)cc3)c2=O)cc1", "inhibition": "0.21%"}
    ]}
  ]
}
